# Source: PubChem (several laboratories)
# Shown are actives, neighbours in structure and some others; about 4.2% of the full set was active somewhere.
# GDH-TPI inh – counter-screen for M. tuberculosis FBA inhibitors: GDH-TPI coupled enzymes; GDH-TPI coupled enzyme counterscreen, NADH absorbance; inhibition, % at 4.8 µM; 360,000 compounds, 1.2% hits; AID 588335; in the data active means inhibition above about 30%
# Mtb FBA inh – inhibitors of M. tuberculosis fructose-bisphosphate aldolase; P9WQA3; purified M. tuberculosis FBA, fluorescence read-out; inhibition, % at 1 µM; 360,000 compounds, 2.3% hits; AID 588726; in the data active means inhibition above about 27%
# Target sequence (P9WQA3 whole entry, looked up): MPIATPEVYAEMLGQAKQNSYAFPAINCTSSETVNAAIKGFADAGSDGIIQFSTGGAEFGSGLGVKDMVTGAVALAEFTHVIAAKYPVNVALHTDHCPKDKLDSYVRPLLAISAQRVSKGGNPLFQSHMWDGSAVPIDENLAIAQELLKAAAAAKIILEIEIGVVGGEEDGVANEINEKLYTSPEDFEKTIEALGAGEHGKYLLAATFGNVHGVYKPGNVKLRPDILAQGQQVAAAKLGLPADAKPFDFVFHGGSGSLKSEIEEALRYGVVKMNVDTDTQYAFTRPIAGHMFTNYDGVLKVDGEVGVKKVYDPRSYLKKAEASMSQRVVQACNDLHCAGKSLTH
# PrPC surface inh – cell surface PrPC inhibition, primary TR-FRET screen | P04156 | TR-FRET read-out | inhibition, % at 13.8 µM | 370,000 compounds, 0.43% hits; in the data active means inhibition above about 24%
# RecA intein inh – inhibitors of M. tuberculosis RecA intein splicing; cell-free RecA intein splicing, fluorescence; AID 2221; inhibition, % (no concentration beside the values); 290,000 compounds, 0.75% hits; in the data active means inhibition above about 30%
# BJeLR lethal – kills HRASV12-expressing BJeLR cells | 300,000 compounds, 0.17% hits | inhibition, % (no concentration beside the values) | BJeLR (HRASV12) viability, CellTiter-Glo ATP luminescence, 48 h; in the data active means inhibition above about 50%
# A number is an active result; - = inactive; . = no result shown; + = active, no number.
SMILES,GDH-TPI inh,Mtb FBA inh,PrPC surface inh,RecA intein inh,BJeLR lethal
Cc1ccc(N(C)c2nc(N)nc(N)c2N=O)cc1,.,.,-,.,.
Cc1ccc(NC(=O)c2cnc(SCC(=O)NCC3CCCO3)n(C)c2=O)cc1C (centres undefined),-,-,-,51,-
COc1ccccc1C(=O)N1CCN(Cc2ccc3c(c2)OCO3)CC1,-,-,-,-,-
C=CCc1c(O)c(CC)cc2c(C)cc(=O)oc12,-,+,-,-,-
O=C(O)C(Oc1ccc2c(-c3ccccc3)cc(=O)oc2c1)c1ccccc1 (centres undefined),-,-,-,-,-
Cc1cc(N/N=C/c2ccccc2)nc(N)n1,42,-,-,-,-
N#C/C(=C/c1cccs1)c1ccccn1,33,-,-,-,-
COc1cc(-n2c(C)cc(O)cc2=O)ccc1Cl,.,.,-,.,.
CCCC1CCC2(CC1)CCC2OC(=O)Nc1cccc(C(F)(F)F)c1 (centres undefined),.,.,-,.,.
CN(C)c1ccc(C=NCCC2(O)CCOC(C)(C)C2)cc1 (centres undefined),40,-,-,-,-
CCOC(=O)c1ccccc1NC(=O)C1CC(=O)N(C(C)(C)C)C1 (centres undefined),-,-,-,-,-
Nn1c(SCC(=O)N2c3ccccc3Sc3ccc(Cl)cc32)nnc1-c1cc(-c2ccc(F)cc2)n[nH]1,.,.,-,.,.
CCN(CC)CCNC(=O)c1cc2cc3ccc(OC)cc3nc2o1,-,+,-,-,-
COc1cc(/C=C2\C(=O)NC(=O)N(CCc3ccc(F)cc3)C2=O)ccc1O,-,-,-,-,-
CCc1cc(=O)oc2c3c(cc(OCC(=O)NCc4ccccn4)c12)OC(C)(C)CC3,-,189,-,-,-
COC(=O)CSc1nc(N)c2c3c(sc2n1)C(c1ccccc1)SC(c1ccccc1)C3 (centres undefined),-,-,.,35.8,-
O=c1c2[nH]c3ccc(Cl)cc3c2ncn1CCN1CCCCC1,-,-,-,.,-
CC(=O)Cc1nsc(NC(=O)c2oc(-c3ccccc3Cl)cc2C)n1,56,-,-,-,-
COc1ccccc1CNC(=O)c1cnc2sccn2c1=O,36,-,-,-,-
Cc1cc(=O)oc2c(CN3CCCCC3)c(O)c(Cl)cc12,-,+,-,-,-
S=C1CCC(c2ccc(Br)cc2)=NN1c1ccccc1,33,-,-,-,-
CCN1CCN(c2oc(/C=C/c3ccccc3)nc2C#N)CC1,48.3,192.3,-,-,-
Cn1cnc([N+](=O)[O-])c1Oc1cccc2ccccc12,-,-,-,36,-
O=C(Nc1ccc(Nc2ccncc2)cc1)c1ccc(Nc2ccnc3ccc([N+](=O)[O-])cc23)cc1,39.1,-,-,-,-
O=C(Oc1ccc(Br)cc1C(=S)N1CCCCC1)c1cc([N+](=O)[O-])cc([N+](=O)[O-])c1,-,-,.,64,-
SMILES,GDH-TPI inh,Mtb FBA inh,PrPC surface inh,RecA intein inh,BJeLR lethal
N#C/C(=C\c1cccs1)C(=O)NCc1cccnc1,36,-,-,-,-
CC(/C=N/NC(=O)c1n[nH]c2c1CCC2)=C\c1ccccc1,31,-,-,-,-
COC(=O)C1=C(SC)N(c2ccc(OC)cc2)C(c2ccccc2)CC1=O (centres undefined),33,-,-,-,-
Cc1ccc(OCC(=O)N/N=C/c2ccco2)cc1,-,-,-,-,-
O=C(N/N=C/c1ccc([N+](=O)[O-])o1)c1cc(-c2cccc(Br)c2)nc2ccccc12,39,-,-,-,-
O=C(Nc1ccc(F)cc1F)C1CCCN1S(=O)(=O)c1cccnc1 (centres undefined),.,.,-,.,.
Cc1cc(C)cc(C(=O)OCCCN(C)C2CN(Cc3cn(Cc4cccc(F)c4)nn3)S(=O)(=O)C2)c1 (centres undefined),.,.,-,.,.
O=C(c1cnn2c(C(F)(F)F)cc(-c3ccco3)nc12)N1CCCCCC1,-,-,-,-,-
COc1cccc(C(=O)Nc2cc(-c3cn4cccnc4n3)ccc2C)c1,-,+,-,-,-
CCC(=O)Nc1ccc(C(=O)N/N=C/c2ccc([N+](=O)[O-])cc2)cc1,51,-,-,-,-
Cc1ccc(-c2cc(-c3ccccc3)cc(-c3ccccc3)[n+]2-c2ccccc2)cc1,-,-,27,-,75
C[C@]12Cc3ccccc3C1CC1=N[C@@H](C3CCCCC3)O[C@@]13C[C@@H]2C(=O)N3C1CCN(Cc2ccccc2)CC1 (some centres undefined),.,.,-,.,.
O=C(CCC1CCCC1)Nc1ccc(C(=O)NCc2cccnc2)cc1,-,-,-,-,89
CCSc1nc2c(c(=O)[nH]1)C(c1ccccn1)C1=C(CC(C)(C)CC1=O)N2 (centres undefined),-,124,-,-,-
CC1CCCC(NC(=O)NC(=O)CCl)C1C (centres undefined),-,-,-,48,-
CC1(CC(=O)N/N=C/c2cc(Br)c(O)cc2O)OCCO1,48,-,-,-,-
CC(C)n1c(=O)c2ccccc2n1Cc1cn(Cc2cccs2)nn1,.,152,-,.,.
CCn1c(=O)n2n(c1=O)[C@H]1C[N+](Cc3ccc4c(c3)OCO4)=C(N)NC1=C(C)C2,.,.,-,.,.
CC(C)c1cc(C(C)C)c(S(=O)(=O)N2CCC(C(=O)NCC3COCCO3)CC2)c(C(C)C)c1 (centres undefined),.,.,-,.,.
CC(C)(N[C@@H](Cc1ccccc1)C(=O)NCCc1c[nH]c2ccccc12)C(=O)NC1CCCCC1,.,.,-,.,.
O=C(Nc1ccc2c(c1)[nH]c(=O)c1ccccc12)C(F)(F)F,-,-,-,.,.
CC(C)C(=O)Nc1ccccc1C(=O)N/N=C/c1ccc([N+](=O)[O-])cc1,35,-,-,-,-
CCOc1ccc(CCNC(=O)c2cc3ccsc3n2C)cc1OC,.,.,-,.,.
C=CCN1C(=O)[C@@H](CC(=O)NCc2cccc(C(F)(F)F)c2)[C@]2(C(=O)OC)CCCCC=C12,.,.,-,.,.
CCCCNc1c(-c2ccc(OC)c(SC3CCCCC3)c2)nc2cnccn12,-,-,.,-,-
CCOC(=O)CNc1c(-c2ccc(F)cc2)nc2cnccn12,-,87,-,-,-
COc1cc(/C=N/NC(=O)c2cc(-c3cccs3)nc3ccccc23)ccc1O,56,-,-,-,-
COC(=O)c1ccc(Cn2ccc3ccc(-c4ccc5ccn(C(=O)c6ccccc6C)c5c4)cc32)cc1,.,.,-,.,.
